These results are taken from article PMC7862700, “An all-to-all approach to the identification of sequence-specific readers for epigenetic DNA modifications on cytosine”.

Common to all, as to experiment: DAPPL (digital affinity profiling via proximity ligation, sequencing); 10 mM Tris-HCl pH 7.5, 50 mM NaCl, 1 mM DTT, 4% glycerol, room temperature, 30 min; GST-TFs on glutathione beads, 16-mer random dsDNA library, 0.1% formaldehyde crosslink after washing; high values mean tight binding
Common to all, as to details: protein: recombinant; tags: N-terminal GST; dsDNA, one strand shown

One test has as its target T1, FLI1 (Homo sapiens, UniProt Q01543 1-452).
T1 sequence: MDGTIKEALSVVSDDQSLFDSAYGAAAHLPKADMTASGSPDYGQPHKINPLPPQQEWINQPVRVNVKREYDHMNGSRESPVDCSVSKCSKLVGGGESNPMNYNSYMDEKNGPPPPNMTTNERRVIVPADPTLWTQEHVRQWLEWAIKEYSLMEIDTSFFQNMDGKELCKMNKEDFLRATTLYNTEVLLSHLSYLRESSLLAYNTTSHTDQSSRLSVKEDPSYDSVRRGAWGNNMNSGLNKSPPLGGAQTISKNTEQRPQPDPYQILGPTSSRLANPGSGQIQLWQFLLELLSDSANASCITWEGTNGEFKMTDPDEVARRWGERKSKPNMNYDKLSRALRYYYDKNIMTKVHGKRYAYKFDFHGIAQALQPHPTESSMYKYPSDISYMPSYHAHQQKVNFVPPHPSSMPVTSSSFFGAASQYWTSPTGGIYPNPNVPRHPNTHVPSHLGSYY
Summed up:
(§1)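 Pools of DNA-barcoded human transcription factors, expressed in yeast as GST fusions on glutathione beads and combined with a tag-only sample, were incubated with 200 nmole of a 16-mer random double-stranded DNA library. Incubation took 30 min at room temperature in Tris/NaCl/DTT/glycerol buffer and was followed by washing, 0.1% formaldehyde crosslinking, proximity ligation (BsaI/T4 ligase, 1 h, 37 °C), PCR amplification and sequencing on an Illumina NextSeq500. Binding signal is the ratio of a hexamer's read frequency for a factor to its frequency for the tag-only sample.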

Another test has as its target T2, ELK1 (Homo sapiens, UniProt P19419 1-428).
T2 sequence: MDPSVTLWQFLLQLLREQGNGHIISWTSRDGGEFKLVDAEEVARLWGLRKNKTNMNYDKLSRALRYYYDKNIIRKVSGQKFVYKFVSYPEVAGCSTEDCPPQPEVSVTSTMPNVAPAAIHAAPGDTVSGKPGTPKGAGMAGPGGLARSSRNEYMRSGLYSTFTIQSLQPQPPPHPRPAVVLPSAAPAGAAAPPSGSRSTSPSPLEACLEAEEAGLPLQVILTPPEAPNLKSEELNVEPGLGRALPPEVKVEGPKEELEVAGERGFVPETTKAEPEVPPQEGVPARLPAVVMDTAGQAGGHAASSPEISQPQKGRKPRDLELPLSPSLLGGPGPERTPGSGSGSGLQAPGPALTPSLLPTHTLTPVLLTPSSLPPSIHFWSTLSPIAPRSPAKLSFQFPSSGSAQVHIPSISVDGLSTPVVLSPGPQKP
Summed up:
as §1

The target in another test is T3, GABPA (Homo sapiens, UniProt Q06546 1-454).
T3 sequence: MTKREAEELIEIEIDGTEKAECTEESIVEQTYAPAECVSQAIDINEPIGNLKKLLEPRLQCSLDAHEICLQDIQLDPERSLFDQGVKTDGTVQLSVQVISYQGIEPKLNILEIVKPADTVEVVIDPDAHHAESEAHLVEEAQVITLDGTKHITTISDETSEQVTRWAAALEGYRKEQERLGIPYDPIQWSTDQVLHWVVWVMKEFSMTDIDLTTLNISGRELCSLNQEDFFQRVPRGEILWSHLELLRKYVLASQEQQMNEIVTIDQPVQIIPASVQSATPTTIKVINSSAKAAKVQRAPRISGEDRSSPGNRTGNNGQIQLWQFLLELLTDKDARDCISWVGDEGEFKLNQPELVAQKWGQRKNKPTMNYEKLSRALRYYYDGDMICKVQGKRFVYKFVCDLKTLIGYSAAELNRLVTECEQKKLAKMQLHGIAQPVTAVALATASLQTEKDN
Summed up:
as §1

Another test addresses T4, ERG (Homo sapiens, UniProt P11308 1-479).
T4 sequence: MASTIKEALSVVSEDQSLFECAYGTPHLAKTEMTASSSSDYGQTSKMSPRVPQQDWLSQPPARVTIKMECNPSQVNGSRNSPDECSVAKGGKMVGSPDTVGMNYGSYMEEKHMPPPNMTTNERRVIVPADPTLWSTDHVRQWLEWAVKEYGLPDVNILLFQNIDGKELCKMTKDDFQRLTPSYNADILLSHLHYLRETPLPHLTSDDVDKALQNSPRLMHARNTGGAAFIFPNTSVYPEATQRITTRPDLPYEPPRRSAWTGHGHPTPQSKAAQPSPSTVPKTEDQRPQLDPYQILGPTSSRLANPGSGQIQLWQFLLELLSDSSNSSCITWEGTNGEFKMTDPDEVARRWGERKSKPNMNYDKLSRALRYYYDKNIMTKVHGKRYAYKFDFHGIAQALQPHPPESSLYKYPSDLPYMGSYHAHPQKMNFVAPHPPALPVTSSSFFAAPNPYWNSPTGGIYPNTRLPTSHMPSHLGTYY
A digest of the protocol:
as §1

The target in the next test is ELF1 (Homo sapiens, UniProt P32519 1-619). A digest of the protocol:
as §1

The target in another test is T5, EHF (Homo sapiens, UniProt Q9NZC4 1-300).
T5 sequence: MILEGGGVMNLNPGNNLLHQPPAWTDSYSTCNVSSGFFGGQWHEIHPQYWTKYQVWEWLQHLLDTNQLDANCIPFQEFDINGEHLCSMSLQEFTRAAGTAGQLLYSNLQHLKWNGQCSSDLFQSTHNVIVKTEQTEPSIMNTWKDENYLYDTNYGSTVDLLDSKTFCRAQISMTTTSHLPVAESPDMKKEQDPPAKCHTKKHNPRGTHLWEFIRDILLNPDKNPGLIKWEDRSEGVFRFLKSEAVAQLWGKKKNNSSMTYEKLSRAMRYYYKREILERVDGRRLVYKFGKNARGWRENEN
Summed up: as §1

In the next test the target is SPIB (Homo sapiens, UniProt Q01892 1-262). A digest of the protocol:
as §1

Another test concerns the target T6, FEV (Homo sapiens, UniProt Q99581 1-238).
T6 sequence: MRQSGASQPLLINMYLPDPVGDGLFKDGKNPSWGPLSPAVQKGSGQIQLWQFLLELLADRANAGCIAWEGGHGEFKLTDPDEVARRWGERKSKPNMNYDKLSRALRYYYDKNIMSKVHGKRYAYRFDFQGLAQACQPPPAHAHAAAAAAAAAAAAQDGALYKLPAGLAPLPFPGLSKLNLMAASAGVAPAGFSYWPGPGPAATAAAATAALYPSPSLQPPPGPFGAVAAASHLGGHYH
Summed up: as §1

In another test the target is ETV5 (Homo sapiens, UniProt P41161 1-510). Summed up:
as §1

For another test, the target named is T7, SPIC (Homo sapiens, UniProt Q8N5J4 1-248).
T7 sequence: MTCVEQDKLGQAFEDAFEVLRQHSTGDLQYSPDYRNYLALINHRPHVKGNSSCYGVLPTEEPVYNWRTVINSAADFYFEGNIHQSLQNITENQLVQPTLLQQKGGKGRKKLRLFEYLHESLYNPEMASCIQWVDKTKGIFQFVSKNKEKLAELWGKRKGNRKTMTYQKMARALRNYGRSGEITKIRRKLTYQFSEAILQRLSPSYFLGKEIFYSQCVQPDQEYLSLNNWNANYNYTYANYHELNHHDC
Summed up:
as §1

A further test concerns the target ELF4 (Homo sapiens, UniProt Q99607 1-663). A digest of the protocol: as §1
In the next test the target is ETV1 (Homo sapiens, UniProt P50549 1-477). A digest of the protocol:
as §1

For a further test, the target named is T8, ERF (Homo sapiens, UniProt P50548 1-548).
T8 sequence: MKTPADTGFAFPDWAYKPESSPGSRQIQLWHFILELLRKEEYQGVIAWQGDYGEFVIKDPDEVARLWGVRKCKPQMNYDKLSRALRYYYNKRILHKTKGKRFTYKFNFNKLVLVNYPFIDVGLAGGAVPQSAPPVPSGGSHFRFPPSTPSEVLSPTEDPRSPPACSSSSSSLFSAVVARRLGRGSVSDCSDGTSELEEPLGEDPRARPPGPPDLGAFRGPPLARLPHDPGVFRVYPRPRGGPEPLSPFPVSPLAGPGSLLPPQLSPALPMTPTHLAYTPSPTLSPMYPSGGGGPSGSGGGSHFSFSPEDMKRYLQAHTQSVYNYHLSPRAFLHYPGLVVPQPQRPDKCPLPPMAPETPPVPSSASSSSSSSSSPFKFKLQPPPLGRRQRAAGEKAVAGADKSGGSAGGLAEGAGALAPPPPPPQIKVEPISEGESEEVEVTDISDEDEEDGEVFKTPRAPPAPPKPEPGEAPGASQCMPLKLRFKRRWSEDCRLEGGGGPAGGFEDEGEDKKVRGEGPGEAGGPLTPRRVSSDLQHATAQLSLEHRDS
Summed up:
as §1

For a further test, the target named is T9, ETV3L (Homo sapiens, UniProt Q6ZN32 1-361).
T9 sequence: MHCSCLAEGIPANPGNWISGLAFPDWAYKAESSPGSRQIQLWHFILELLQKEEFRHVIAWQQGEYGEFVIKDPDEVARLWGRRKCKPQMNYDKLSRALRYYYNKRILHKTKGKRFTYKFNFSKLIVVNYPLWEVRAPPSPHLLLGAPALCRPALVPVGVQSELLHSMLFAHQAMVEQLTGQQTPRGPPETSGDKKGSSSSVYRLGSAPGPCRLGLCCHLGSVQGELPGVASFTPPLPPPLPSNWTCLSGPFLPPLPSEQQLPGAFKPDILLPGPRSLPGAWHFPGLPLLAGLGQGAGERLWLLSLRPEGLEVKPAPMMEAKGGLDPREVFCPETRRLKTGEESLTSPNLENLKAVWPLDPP
A digest of the protocol: as §1

In the next test the target is T10, ETS2 (Homo sapiens, UniProt P15036 1-469).
T10 sequence: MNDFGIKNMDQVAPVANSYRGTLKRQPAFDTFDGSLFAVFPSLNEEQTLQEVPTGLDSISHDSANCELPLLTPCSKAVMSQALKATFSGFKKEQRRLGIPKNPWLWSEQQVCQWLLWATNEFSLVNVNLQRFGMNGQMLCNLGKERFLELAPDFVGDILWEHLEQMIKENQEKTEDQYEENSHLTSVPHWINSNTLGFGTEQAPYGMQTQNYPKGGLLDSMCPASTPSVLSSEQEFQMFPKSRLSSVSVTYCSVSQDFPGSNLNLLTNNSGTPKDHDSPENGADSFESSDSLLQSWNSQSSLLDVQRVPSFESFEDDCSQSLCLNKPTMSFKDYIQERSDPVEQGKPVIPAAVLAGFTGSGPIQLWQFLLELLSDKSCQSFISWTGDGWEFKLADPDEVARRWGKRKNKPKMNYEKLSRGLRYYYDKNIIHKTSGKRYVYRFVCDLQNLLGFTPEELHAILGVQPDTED
Summed up:
as §1

Another test has as its target T11, SPDEF (Homo sapiens, UniProt O95238 1-335).
T11 sequence: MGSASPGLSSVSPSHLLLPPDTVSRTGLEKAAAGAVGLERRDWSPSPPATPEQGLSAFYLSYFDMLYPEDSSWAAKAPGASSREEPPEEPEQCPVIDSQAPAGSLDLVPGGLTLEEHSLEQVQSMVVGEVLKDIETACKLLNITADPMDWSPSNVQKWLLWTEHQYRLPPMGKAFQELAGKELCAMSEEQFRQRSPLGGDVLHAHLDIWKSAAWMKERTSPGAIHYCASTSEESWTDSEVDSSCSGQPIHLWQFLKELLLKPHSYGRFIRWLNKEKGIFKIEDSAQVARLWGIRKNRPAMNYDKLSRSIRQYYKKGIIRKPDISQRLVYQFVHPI
A digest of the protocol:
as §1

A further test deals with T12, ELF5 (Homo sapiens, UniProt Q9UKW6-2 1-255).
T12 sequence: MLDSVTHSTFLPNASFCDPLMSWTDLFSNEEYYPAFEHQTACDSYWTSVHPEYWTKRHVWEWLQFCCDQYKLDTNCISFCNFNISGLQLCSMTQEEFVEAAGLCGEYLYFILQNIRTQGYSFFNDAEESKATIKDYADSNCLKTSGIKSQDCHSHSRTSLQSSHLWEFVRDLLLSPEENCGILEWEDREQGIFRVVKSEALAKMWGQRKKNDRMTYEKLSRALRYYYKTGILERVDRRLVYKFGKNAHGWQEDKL
A digest of the protocol:
as §1

In another test the target is T13, ETV3 (Homo sapiens, UniProt P41162-2 1-143).
T13 sequence: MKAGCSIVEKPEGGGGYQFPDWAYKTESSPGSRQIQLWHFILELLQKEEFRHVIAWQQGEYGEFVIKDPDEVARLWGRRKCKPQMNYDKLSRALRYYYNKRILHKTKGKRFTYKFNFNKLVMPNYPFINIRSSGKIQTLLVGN
Summed up:
as §1

Sequence of ETV1 (P50549 whole entry): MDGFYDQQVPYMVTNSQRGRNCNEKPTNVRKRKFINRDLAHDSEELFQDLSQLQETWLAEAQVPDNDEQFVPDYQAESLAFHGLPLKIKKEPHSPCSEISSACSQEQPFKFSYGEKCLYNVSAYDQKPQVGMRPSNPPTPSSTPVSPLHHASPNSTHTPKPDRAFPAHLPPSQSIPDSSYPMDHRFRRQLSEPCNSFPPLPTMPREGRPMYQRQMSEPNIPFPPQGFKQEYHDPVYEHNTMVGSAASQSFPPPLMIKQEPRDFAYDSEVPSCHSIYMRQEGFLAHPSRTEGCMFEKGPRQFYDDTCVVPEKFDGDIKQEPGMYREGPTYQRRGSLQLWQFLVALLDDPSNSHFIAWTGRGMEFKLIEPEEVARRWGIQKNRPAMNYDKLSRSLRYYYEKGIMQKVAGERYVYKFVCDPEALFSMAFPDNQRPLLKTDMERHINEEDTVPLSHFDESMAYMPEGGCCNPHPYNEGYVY
Sequence of SPIB (Q01892 whole entry): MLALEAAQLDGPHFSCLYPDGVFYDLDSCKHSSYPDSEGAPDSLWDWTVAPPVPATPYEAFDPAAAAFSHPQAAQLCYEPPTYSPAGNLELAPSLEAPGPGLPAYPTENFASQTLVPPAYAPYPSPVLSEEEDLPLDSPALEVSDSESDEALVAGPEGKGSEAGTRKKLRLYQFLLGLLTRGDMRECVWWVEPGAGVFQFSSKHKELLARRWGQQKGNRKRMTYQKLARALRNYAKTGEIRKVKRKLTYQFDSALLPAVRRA
Sequence of ELF4 (Q99607 whole entry): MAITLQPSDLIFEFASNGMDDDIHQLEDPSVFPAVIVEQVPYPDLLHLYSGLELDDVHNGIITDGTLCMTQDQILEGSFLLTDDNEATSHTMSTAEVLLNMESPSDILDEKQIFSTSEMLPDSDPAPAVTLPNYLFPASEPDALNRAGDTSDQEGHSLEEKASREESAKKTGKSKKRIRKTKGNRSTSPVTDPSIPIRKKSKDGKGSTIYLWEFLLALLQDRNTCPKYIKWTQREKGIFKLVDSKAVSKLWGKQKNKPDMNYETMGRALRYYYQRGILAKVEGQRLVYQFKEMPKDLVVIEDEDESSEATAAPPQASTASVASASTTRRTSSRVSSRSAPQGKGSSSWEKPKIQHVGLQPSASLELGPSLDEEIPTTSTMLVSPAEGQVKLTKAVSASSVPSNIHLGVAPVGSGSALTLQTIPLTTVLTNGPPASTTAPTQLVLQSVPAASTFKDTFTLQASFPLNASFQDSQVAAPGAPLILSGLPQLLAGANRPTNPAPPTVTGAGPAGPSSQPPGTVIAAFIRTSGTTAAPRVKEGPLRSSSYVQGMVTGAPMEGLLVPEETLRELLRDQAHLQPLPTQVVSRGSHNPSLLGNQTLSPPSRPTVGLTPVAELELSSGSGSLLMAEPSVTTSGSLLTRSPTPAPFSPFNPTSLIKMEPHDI
Sequence of ETV5 (P41161 whole entry): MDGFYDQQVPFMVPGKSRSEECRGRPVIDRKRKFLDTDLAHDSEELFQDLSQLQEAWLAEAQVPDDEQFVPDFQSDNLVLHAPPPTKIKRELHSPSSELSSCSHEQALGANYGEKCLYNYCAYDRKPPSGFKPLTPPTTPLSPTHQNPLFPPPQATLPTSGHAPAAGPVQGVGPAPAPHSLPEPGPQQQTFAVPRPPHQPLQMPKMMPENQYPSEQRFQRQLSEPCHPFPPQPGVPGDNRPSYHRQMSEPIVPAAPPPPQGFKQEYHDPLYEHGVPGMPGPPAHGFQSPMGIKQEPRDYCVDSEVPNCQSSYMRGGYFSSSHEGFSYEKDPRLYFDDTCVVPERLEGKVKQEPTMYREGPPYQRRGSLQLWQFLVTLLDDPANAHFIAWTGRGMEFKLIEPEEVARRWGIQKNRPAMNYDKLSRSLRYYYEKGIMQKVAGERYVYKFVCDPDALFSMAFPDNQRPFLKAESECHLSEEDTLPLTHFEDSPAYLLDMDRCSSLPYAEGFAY
Sequence of ELF1 (P32519 whole entry): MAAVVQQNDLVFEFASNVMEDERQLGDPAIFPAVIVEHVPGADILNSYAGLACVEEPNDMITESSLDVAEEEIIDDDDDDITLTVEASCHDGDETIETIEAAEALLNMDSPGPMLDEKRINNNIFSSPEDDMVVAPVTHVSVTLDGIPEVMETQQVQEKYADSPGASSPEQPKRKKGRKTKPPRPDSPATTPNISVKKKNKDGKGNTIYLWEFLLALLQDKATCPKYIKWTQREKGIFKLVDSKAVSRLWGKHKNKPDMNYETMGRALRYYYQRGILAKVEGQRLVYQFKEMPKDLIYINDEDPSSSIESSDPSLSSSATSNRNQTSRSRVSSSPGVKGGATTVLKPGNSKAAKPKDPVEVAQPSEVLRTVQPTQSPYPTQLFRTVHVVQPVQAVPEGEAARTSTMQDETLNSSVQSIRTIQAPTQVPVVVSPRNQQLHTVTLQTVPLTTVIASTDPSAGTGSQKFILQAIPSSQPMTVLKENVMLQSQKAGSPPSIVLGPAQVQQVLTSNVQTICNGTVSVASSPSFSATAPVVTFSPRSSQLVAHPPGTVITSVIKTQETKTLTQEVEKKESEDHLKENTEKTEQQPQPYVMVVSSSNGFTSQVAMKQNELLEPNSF

Consider TCAACA, for which the binding signal with FLI1 is 1.06 fold enrichment (6-mer frequency, TF over GST control); with ELK1, 1.13 fold enrichment (6-mer frequency, TF over GST control); with GABPA, 1.11 fold enrichment (6-mer frequency, TF over GST control); with ERG, 1.04 fold enrichment (6-mer frequency, TF over GST control); in the test with ELF1 it was 1.03 fold enrichment (6-mer frequency, TF over GST control); with EHF, 1.05 fold enrichment (6-mer frequency, TF over GST control). Further, the binding signal with SPIB was 1.01 fold enrichment (6-mer frequency, TF over GST control); with FEV it was 1.05 fold enrichment (6-mer frequency, TF over GST control); with ETV5, 1.04 fold enrichment (6-mer frequency, TF over GST control); in the test with SPIC it was 1.05 fold enrichment (6-mer frequency, TF over GST control); with ELF4, 1.07 fold enrichment (6-mer frequency, TF over GST control); with ETV1 it was 1.06 fold enrichment (6-mer frequency, TF over GST control). Besides, the binding signal was 1.03 fold enrichment (6-mer frequency, TF over GST control) with ERF; 1.09 fold enrichment (6-mer frequency, TF over GST control) in the test with ETV3L; 1.07 fold enrichment (6-mer frequency, TF over GST control) in the test with ETS2; 1.07 fold enrichment (6-mer frequency, TF over GST control) with SPDEF; 1 fold enrichment (6-mer frequency, TF over GST control) in the test with ELF5; 1.08 fold enrichment (6-mer frequency, TF over GST control) in the test with ETV3.
